# According to the OligoGym collection:
# Target: TIMM44
# Assay: pooled miR-30 sensor sort-seq; sequence = guide strand
# Conditions: shRNA
# Note: reference of the scale not given here.
row,Sequence,sensor-assay potency score (higher = more potent)
1,TTGTTTGACATTATCTAGCAAG,-0.93
2,TTGACATTATCTAGCAAGCCGG,-1.12
3,ATCTTCATCTCGAAGAACCGGT,-0.094
4,TAAGTAGCTTCATAGCACCAGT,-0.441
5,TTCTTGTTTGACATTATCTAGC,-0.514

# Target: TIMM50
# Assay: as above
# Conditions: shRNA
row,Sequence,sensor-assay potency score (higher = more potent)
1,TTGCTTCTGACTAGTCTCCTGG,-0.18
2,TTTGCTTCTGACTAGTCTCCTG,-0.00854
3,TAGACGACGCTCACAGTCCCAC,-0.936
4,TACATGGTGTCCATCCATGTAT,-1
5,TTGAAATATTTGTATGTCCGGC,-0.0672
6,TGATCATCTGTCTATAATCTTT,-1.49
7,TGAAATATCCTTTACATGGTGT,0.0469
8,TTCTGCTTGTTGGACTTGGAGA,-1.03
9,TGTCCATCCATGTATCTTGTGG,-0.521
10,ATTCAGACATGAAATATCCTTT,0.389
11,TATCAATGAGTGGAAACGCAGT,-1.04

# Target: TJP3
# Assay: as above
# Conditions: shRNA
row,Sequence,sensor-assay potency score (higher = more potent)
1,ATAGGTTCGCATGCTGTCCTGT,-0.0267
2,TTCAGTGACAGGTTCTGGCTAG,0.155
3,ATCGTCTTCATCCGAGTCCTGG,-0.452
4,TACAACCATGGATCCACCGGGC,-0.563
5,TTGACGCCAAACTCTTCGCTGT,-0.592
6,TAGAATGAGATCTCCTTCCTGC,0.597
7,TACCACGTCAGATACAACCATG,-1.34
8,TTCATCTGCACGTCCTGCCGTG,-0.0273
9,TTCTGGAATCTACTGAACTTTC,-1.4
10,TTGAGCTCCTGGTACCAGGTGT,0.444
11,TCGTAGTCGCTGTTAACGCGGC,-0.824
12,TCTAGTTTGATGATCTTGGAGG,-0.916

# Target: TKT
# Assay: as above
# Conditions: shRNA
row,Sequence,sensor-assay potency score (higher = more potent)
1,TAGATGATGGCATTTTCTGGGC,-0.904
2,TTTTTGCTCTGGATCTGGCTGT,0.312
3,TTGTCGAAGTATTTGCCGGTGT,-0.129
4,TTGATGTGGGGACTGACCGAAA,-0.805
5,TTTCTTTCTTCAGCAGTTCGGC,-0.762
6,TTGCTCTTCAGGACCACCTTGG,-0.197
7,TCCTTTTTGAAGATCTCCGAGA,-0.964
8,TTGTCCCCAACTTTGTAGCTGG,-0.755
9,TAAAAGACAGTTGATGTGGGGA,0.52
10,TTCTGGTAGATGTCCATCTGGT,-0.51
11,TTGAAGATCTCCGAGAAGGTGG,0.421
12,TTGTCCAGCTTATAGATGCTGG,-1.07
